Calls of active or inactive are those of the source. Rule for the calls: active = hit-call score of the fitted dose curve at least 0.9, where 1 is the maximum; inactive = score below 0.9.
Experiments:
[1] = target: Bile acid receptor (Homo sapiens) (UniProt Q96RI1); experiment: ATG_IR1_CIS: Attagene CIS-FACTORIAL HepG2 Assay for human Nuclear Receptor Subfamily 1 Group H Member 4 (NR1H4), IR1 submotif (AID 2282946); details: IR1 reporter transcription, actives raise or lower the signal
Procedure, shortened: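 Readout: reporter transcript levels by RT-PCR with fluorescent capillary electrophoresis, from HepG2 cells transiently transfected with multiplexed cis-regulated reporters and dosed 24 h. Gain- or loss-of-signal fitted versus DMSO negative control.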

[2] = ATG_GRE_CIS: Attagene CIS-FACTORIAL HepG2 Assay for human Glucocorticoid Response Elements (GRE) (AID 2282947); details: HepG2 GRE cis-reporter, Attagene multiplex mRNA; actives raise or lower the signal
Procedure, shortened: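 HepG2, transient cis-reporter transfection, 24 h. Reporter mRNA: RT-PCR then CE, fluorescence. Fit both directions vs DMSO.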

[3] = ATG_ISRE_CIS: Attagene CIS-FACTORIAL HepG2 Assay for human Interferon Regulatory Factor 1 (IRF1) binding to an Interferon-Stimulated Response Element (ISRE) (AID 2282948); details: HepG2 ISRE cis-reporter (Attagene), mRNA transcription readout; actives raise or lower the signal
Procedure, shortened: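 Uses HepG2 liver cells transfected with cis-regulated reporters and measures mRNA 24 h post-dosing through RT-PCR, primer-extension labelling and capillary electrophoresis, with DMSO as negative control.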

[4] = ATG_M_32_CIS: Attagene CIS-FACTORIAL HepG2 Assay for M32 Transcription Factor (Internal Marker) (AID 2282949); details: HepG2 Attagene cis-factorial M32 reporter, mRNA; actives raise or lower the signal;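 note: background control marker of the multiplexed CIS panel rather than a real target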
Procedure, shortened: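 Using DMSO as baseline, bidirectional curve fits were applied to reporter mRNA signals. These came from transiently transfected HepG2 cells exposed for 24 h, with RNA analysed by RT-PCR, FAM primer extension, HpaI digestion and CE.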

[5] = ATG_M_06_CIS: Attagene CIS-FACTORIAL HepG2 Assay for M06 Transcription Factor (Internal Marker) (AID 2282950); details: HepG2 Attagene CIS-FACTORIAL M06 internal marker reporter; actives raise or lower the signal
Procedure, shortened: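 Read-out is fluorescence of labelled reporter cDNA fragments resolved by capillary electrophoresis after RT-PCR. Cells: HepG2 carrying transfected cis-promoter reporter units, treated 24 h. Gain or loss of signal fitted relative to DMSO.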

[6] = target: Hypoxia-inducible factor 1-alpha (Homo sapiens) (UniProt Q16665); experiment: ATG_HIF1a_CIS: Attagene CIS-FACTORIAL HepG2 Assay for human Hypoxia Inducible Factor 1 (HIF1A) (AID 2282951); details: HepG2 Attagene cis-factorial HIF1a reporter transcription; actives raise or lower the signal
Procedure, shortened: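 Activity is fitted in both directions relative to DMSO. Reporter transcripts are read by RT-PCR, fluorescent primer extension and capillary electrophoresis after 24 h chemical treatment. The cells are HepG2 carrying transiently transfected cis-element-driven reporter units responding to endogenous factors.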

[7] = target: Hepatocyte nuclear factor 6 (Homo sapiens) (UniProt Q9UBC0); experiment: ATG_HNF6_CIS: Attagene CIS-FACTORIAL HepG2 Assay for human Hepatocyte Nuclear Factor 6 (HNF6) (AID 2282952); details: HepG2 Attagene cis-factorial HNF6 reporter transcription; actives raise or lower the signal
Procedure, shortened: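 First, HepG2 cells were transfected with the multiplexed cis reporter library and dosed with chemical for 24 h. Next, RNA was reverse-transcribed, PCR-amplified and fluorescently labelled. Finally, HpaI-digested fragments were read by capillary electrophoresis.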

[8] = target: Heat shock factor protein 1 (Homo sapiens) (UniProt Q00613); experiment: ATG_HSE_CIS: Attagene CIS-FACTORIAL HepG2 Assay for human Heat Shock Transcription Factor 1 (HSE) (AID 2282953); details: HepG2 HSE cis-reporter, Attagene RNA transcription; actives raise or lower the signal
Procedure, shortened: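 HepG2, transient MRTU transfection, cis-promoter reporters (endogenous TF activity). 24 h compound. RNA → oligo(dT) RT → PCR → 6-FAM primer extension → HpaI cut → CE. Bidirectional fit vs DMSO.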

[9] = ATG_MRE_CIS: Attagene CIS-FACTORIAL HepG2 Assay for human Metal Responsive Element (MRE) (AID 2282954); details: HepG2 MRE cis-reporter transcription, Attagene multiplex; actives raise or lower the signal
Procedure, shortened: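 Readout: capillary electrophoresis of 6-FAM-labelled, HpaI-digested RT-PCR reporter products. System: HepG2 cells carrying transient multiplexed cis reporters, dosed 24 h. Analysis: bidirectional fit, DMSO baseline.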

[10] = ATG_PBREM_CIS: Attagene CIS-FACTORIAL HepG2 Assay for human Phenobarbital-responsive Enhancer Module (PBREM) (AID 2282955); details: HepG2 PBREM cis-reporter, Attagene multiplexed transcription; actives raise or lower the signal
Procedure, shortened: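 Endogenous transcription factor activity was read from reporter transcripts in transiently transfected human HepG2 liver cells after 24 h dosing. RT-PCR products were fluorescently labelled, HpaI-cut and sized by capillary electrophoresis; activity fitted bidirectionally against DMSO baseline.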

Measured: AC50

Chain of Hepatocyte nuclear factor 6 (Homo sapiens) (Q9UBC0 whole entry, looked up, the tested form may be a part): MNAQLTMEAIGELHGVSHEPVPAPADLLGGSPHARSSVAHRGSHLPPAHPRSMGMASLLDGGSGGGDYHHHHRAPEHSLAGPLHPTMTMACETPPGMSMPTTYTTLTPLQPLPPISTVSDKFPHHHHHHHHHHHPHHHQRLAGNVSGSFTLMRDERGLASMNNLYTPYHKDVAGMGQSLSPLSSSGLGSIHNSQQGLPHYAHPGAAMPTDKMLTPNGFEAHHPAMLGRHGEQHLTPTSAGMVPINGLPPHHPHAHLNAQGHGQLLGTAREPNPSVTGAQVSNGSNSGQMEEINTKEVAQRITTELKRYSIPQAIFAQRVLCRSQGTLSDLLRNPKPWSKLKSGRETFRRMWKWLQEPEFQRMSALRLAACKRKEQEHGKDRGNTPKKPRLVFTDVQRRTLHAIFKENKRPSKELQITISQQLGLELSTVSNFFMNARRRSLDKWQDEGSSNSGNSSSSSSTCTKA
Chain of Hypoxia-inducible factor 1-alpha (Homo sapiens) (Q16665 whole entry, looked up): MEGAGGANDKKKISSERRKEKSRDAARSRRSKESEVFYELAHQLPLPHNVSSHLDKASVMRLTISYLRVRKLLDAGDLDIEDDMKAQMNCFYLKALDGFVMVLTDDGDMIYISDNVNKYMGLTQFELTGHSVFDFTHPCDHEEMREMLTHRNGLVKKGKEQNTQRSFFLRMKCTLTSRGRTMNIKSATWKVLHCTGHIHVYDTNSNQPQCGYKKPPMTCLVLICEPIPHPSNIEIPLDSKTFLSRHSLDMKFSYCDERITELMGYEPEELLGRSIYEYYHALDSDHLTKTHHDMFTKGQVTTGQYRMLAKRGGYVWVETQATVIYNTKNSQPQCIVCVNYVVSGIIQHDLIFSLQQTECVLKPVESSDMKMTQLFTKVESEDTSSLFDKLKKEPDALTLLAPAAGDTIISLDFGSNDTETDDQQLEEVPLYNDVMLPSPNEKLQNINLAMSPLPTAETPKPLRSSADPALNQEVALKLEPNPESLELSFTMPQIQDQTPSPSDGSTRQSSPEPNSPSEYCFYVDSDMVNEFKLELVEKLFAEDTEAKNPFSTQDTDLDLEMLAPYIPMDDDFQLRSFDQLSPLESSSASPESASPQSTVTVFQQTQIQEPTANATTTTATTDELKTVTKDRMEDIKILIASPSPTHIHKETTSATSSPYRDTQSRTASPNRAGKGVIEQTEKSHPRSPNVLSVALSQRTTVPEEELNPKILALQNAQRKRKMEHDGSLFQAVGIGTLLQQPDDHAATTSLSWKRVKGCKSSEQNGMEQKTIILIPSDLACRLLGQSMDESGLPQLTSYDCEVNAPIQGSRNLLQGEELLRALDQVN
Chain of Heat shock factor protein 1 (Homo sapiens) (Q00613 whole entry, looked up): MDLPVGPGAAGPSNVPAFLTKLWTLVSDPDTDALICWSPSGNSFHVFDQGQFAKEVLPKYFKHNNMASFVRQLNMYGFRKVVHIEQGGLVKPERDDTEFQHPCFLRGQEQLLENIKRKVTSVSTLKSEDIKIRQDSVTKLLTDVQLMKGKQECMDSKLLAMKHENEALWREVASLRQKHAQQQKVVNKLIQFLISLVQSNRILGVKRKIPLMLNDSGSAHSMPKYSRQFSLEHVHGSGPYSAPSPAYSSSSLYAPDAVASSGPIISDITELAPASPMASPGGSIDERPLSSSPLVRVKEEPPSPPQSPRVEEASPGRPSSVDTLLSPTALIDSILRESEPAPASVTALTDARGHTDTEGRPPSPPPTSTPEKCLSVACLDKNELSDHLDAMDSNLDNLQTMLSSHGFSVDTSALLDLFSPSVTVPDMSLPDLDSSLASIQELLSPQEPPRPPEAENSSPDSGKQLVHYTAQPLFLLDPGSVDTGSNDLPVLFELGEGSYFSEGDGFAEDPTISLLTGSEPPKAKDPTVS
Chain of Bile acid receptor (Homo sapiens) (Q96RI1 whole entry, looked up): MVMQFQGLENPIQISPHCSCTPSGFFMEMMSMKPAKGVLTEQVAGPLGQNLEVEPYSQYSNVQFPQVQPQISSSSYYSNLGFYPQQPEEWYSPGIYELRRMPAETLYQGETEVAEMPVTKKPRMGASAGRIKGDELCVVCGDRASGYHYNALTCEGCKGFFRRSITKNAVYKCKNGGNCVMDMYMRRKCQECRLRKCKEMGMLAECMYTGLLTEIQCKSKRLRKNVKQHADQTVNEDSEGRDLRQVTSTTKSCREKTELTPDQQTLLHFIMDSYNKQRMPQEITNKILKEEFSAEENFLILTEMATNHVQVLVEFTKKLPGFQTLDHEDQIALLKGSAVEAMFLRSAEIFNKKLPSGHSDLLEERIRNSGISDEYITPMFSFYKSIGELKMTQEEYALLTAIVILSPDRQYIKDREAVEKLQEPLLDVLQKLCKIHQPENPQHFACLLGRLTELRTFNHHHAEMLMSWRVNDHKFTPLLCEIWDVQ

CCc1c(C(=O)O)c(=O)cnn1-c1ccc(Cl)cc1
not listed: [10]
inactive: all other assays above

O=C1CCCCCCCCCCCCCCCO1
active: [6] 122 µM | [8] 160 µM | [9] 180 µM
inactive: all other assays above

CC(C)=CCC/C(C)=C\C#N
inactive: all assays above

CCCCCCCCO[C@@H]1O[C@H](CO)[C@@H](O)[C@H](O)[C@H]1O
not listed: [10]
inactive: all other assays above

O=[N+]([O-])c1ccc(CO)cc1
not listed: [9] | [10]
inactive: all other assays above

Cc1ccc(C2OC[C@@H]3OC(c4ccc(C)cc4)O[C@H]([C@H](O)CO)[C@@H]3O2)cc1 (some centres undefined)
not listed: [10]
inactive: all other assays above

O=CC1CC1
inactive: all assays above

CCCCCCCCCCc1ccccc1
not listed: [10]
inactive: all other assays above

CC(=O)OC1C2(C)CCC(C2)C1(C)C (centres undefined)
not listed: [10]
inactive: all other assays above

OCCc1ccncc1
not listed: [8] | [9] | [10]
inactive: all other assays above

CC(C)c1ccc2c(C(C)C)cc(C(C)C)c(S(=O)(=O)O)c2c1
active: [9] 21.1 µM
not listed: [10]
inactive: all other assays above

CC(C)=CC1CC(C)CCO1 (centres undefined)
not listed: [9] | [10]
inactive: all other assays above

C[Si](C)(C)O[Si](O)(O)O
not listed: [10]
inactive: all other assays above

C=C(C)CCO
not listed: [10]
inactive: all other assays above

C1=CCCC1
active: [6] 48.6 µM
not listed: [8] | [9] | [10]
inactive: all other assays above

Cc1ccc2oc(=O)ccc2c1
inactive: all assays above

NC(=O)c1ccccc1O
not listed: [10]
inactive: all other assays above

C=CC(=O)OCCOC1C2CCC1C1CC=CC12 (centres undefined)
not listed: [10]
inactive: all other assays above

CC(=O)c1ccc[nH]1
not listed: [10]
inactive: all other assays above

O=S(=O)(O)c1cc(S(=O)(=O)O)c2ccc3c(S(=O)(=O)O)cc(S(=O)(=O)O)c4ccc1c2c43
not listed: [9] | [10]
inactive: all other assays above

C=CC(=O)OCC(Br)CBr (centres undefined)
active: [1] 65.3 µM | [3] 100 µM | [8] 155 µM
not listed: [10]
inactive: all other assays above

O=P(O)(O)Oc1ccccc1
not listed: [10]
inactive: all other assays above

c1ccc(CCCc2ccncc2)cc1
active: [8] 144 µM
not listed: [10]
inactive: all other assays above

CCOC(F)(F)C(F)(F)C(F)(F)C(F)(F)F
inactive: all assays above

CC(C)(C)c1n[nH]c(=O)n(N)c1=O
not listed: [10]
inactive: all other assays above

OCCN(CCO)c1ccccc1
not listed: [10]
inactive: all other assays above

C#CC1(O)CC[C@H]2[C@@H]3CCC4=CCCC[C@@H]4[C@H]3CC[C@@]21C (some centres undefined)
active: [1] 0.849 µM | [7] 55.3 µM
not listed: [10]
inactive: all other assays above

O=C(O)CC(C(=O)O)C(CC(=O)O)C(=O)O (centres undefined)
inactive: all assays above

Nc1ccc(Cl)cc1Cl
not listed: [9] | [10]
inactive: all other assays above

CCCCCCCC[N+](C)(CCCCCCCC)CCCCCCCC
active: [6] 0.000753 µM | [9] 2.15 µM
inactive: all other assays above

CCCCNc1ccc(NCCCC)c2c1C(=O)c1ccccc1C2=O
not listed: [10]
inactive: all other assays above

Clc1nc2ccccc2s1
not listed: [10]
inactive: all other assays above

NC(=O)NNC(N)=O
not listed: [10]
inactive: all other assays above

NC(=O)C1CO1 (centres undefined)
not listed: [10]
inactive: all other assays above

c1ccc2c(c1)ccc1cc3c(ccc4ccccc43)cc12
active: [6] 0.364 µM
not listed: [10]
inactive: all other assays above

CCCCCCCCCCCCCCCC[N+](C)(C)CC
active: [3] 9.27 µM | [9] 8.94 µM
not listed: [10]
inactive: all other assays above

COC(=O)c1ccccc1OC
not listed: [10]
inactive: all other assays above

CCCCCCCC(C)=O
not listed: [10]
inactive: all other assays above

CC[C@H]1OC(=O)[C@H](C)[C@@H](O[C@H]2C[C@@](C)(OC)[C@@H](O)[C@H](C)O2)[C@H](C)[C@@H](O[C@@H]2O[C@H](C)C[C@H](N(C)C)[C@H]2O)[C@](C)(O)C[C@@H](C)C(=NOCOCCOC)[C@H](C)[C@@H](O)[C@]1(C)O
not listed: [10]
inactive: all other assays above

O=C1C=CC(=O)O1
not listed: [10]
inactive: all other assays above

COC(=O)c1sccc1S(N)(=O)=O
inactive: all assays above

O=C(C(Cl)Cl)N1CCOC12CCCCC2
active: [1] 5.74 µM
not listed: [8]
inactive: all other assays above

CCCCCCC(O)CO (centres undefined)
inactive: all assays above

CCCCCc1ccc(Cl)cc1
not listed: [6] | [10]
inactive: all other assays above

O=Cc1ccc(CO)o1
not listed: [9]
inactive: all other assays above

FC(F)=C(F)OC(F)(F)C(F)(F)C(F)(F)F
not listed: [8]
inactive: all other assays above

CCCCCCOC(=O)C(C)CC (centres undefined)
inactive: all assays above

CCCC(C)CCC(C)=O (centres undefined)
inactive: all assays above

Oc1ccc(Cl)cc1Cc1cc(Cl)ccc1O
active: [1] 11.1 µM | [6] 11.1 µM | [9] 11.1 µM
inactive: all other assays above

Cc1cnc(NC(=O)C2=C(O)c3ccccc3S(=O)(=O)N2C)s1
not listed: [6] | [10]
inactive: all other assays above

Cn1c(=O)[nH]c2ncn(C)c2c1=O
not listed: [6] | [10]
inactive: all other assays above

CC(=O)[C@@]1(O)CC[C@H]2[C@@H]3C[C@H](C)C4=CC(=O)C=C[C@]4(C)[C@@]3(F)[C@@H](O)C[C@@]21C
active: [2] 0.0821 µM
not listed: [8]
inactive: all other assays above
